Screens: PubChem BioAssay, National Center for Advancing Translational Sciences (NCATS)
Sm TGR inh = S. mansoni TGR enzyme inhibition; Q962Y6; purified TGR, DTNB reduction, TNB absorbance 405 nm; Potency, µM (highest dose often 114 µM), inactives show at the highest dose activity change, negative = inhibition, usual class: inhibitors; 360,000 tested, 3% active; AID 485364; further: potency means the concentration at half of the fitted maximal effect; on the % scale 0 is the no-effect control and ±100 the full control effect; nearly all actives have a fitted effect of over 60% in size
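First, TGR (20 nM dispensed) and NADPH were mixed with compound. Second, a 15 min room-temperature incubation followed. Third, further NADPH and then DTNB were added to start the reaction. Finally, TNB absorbance was monitored kinetically.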
Pf growth 48h = P. falciparum growth inhibition at 48 hours (one generation). 310,000 tested, 5.9% active. P. falciparum luciferase growth in erythrocytes, 48 h. AID 504832. Potency, µM (highest dose often 28.7 µM), without a hit: top-dose activity change, negative = inhibition, most hits filed as inhibitors; further: potency means the concentration at half of the fitted maximal effect; on the % scale 0 is the no-effect control and ±100 the full control effect
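In quantitative HTS format, infected erythrocytes bearing luciferase-reporter parasites were treated for a single generation at 37 C. Luminescence after adding detection reagent served as the growth measure.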
Pf growth 96h = inhibits malaria parasite growth, 96 h; P. falciparum luciferase reporter growth, 96 h; Potency, µM (titrated, usually from 28.7 µM), inactives show top-dose activity change, negative = inhibition, hits mostly inhibitors; 320,000 tested, 6.9% active; further: potency means the concentration at half of the fitted maximal effect; on the % scale 0 is the no-effect control and ±100 the full control effect
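Plates of compound plus infected erythrocytes (2% hematocrit, 0.05% parasitemia final) incubate 96 hours, 37 C, 5% CO2. Detection reagent added; reduced luminescence from the parasites' luciferase reporter flags inhibition.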
SARS PLP yeast = blocks SARS-CoV papain-like protease in a yeast assay; AID 485353; S. cerevisiae expressing SARS-CoV PLpro, growth rescue; Potency, µM (series often up to 32.9 µM), for inactives: at the top dose activity, positive = growth rescue, hits mostly activators; 330,000 tested, 0.19% active; calls by dose curve; further: potency means the concentration at half of the fitted maximal effect; 0% is about no effect; nearly all actives have a fitted effect of over 55% in size
HCMV antiviral = inhibitors of human cytomegalovirus | 410,000 tested, 4.5% active | AID 1259415 | activity change, negative = inhibition, % at 57.5 µM | HFF cells, HCMV-luciferase reporter, 72 h; active compounds read low; in the data active means activity change below about -60%; inconclusive means no clear call, values can overlap the other calls; inactive means above about -39%; further: on the % scale 0 is the no-effect control and ±100 the full control effect
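Cell-based, HFFs, 1000 cells/well, 16 h 37C; cpds in DMSO + HCMV-luc, MOI 1 PFU/cell; 72 h 37C; OneGlo luminescence after 5 min RT; norm. to buffer vs Salinomycin 10uM.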
HCV inh = inhibitors of hepatitis C virus infection. Huh7.5.1 HCVcc-Cre infection, luciferase reporter, 44 h. Potency, µM (doses to about 41.8 µM), for the others: top-dose activity change, negative = inhibition, actives largely listed as inhibitors. 340,000 tested, 3.4% active. AID 651820; further: potency means the concentration at half of the fitted maximal effect; on the % scale 0 is the no-effect control and ±100 the full control effect
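HCVcc-Cre virus at an moi near 0.5 was added right after compound to cells cultured 4 h from seeding (1,000 cells/well). Luciferase activity was determined 44 h later, 15 min after substrate addition at RT.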
HCV confirm = confirmation of hepatitis C virus inhibitors | shares compounds with HCV inh | HCVcc-Cre infectious virus cell assay, luciferase, inhibition | Potency, µM (series often up to 41.8 µM), without a hit: at the top dose activity, negative = inhibition, hits mostly inhibitors | 640 tested, 78% active | AID 720575; further: potency means the concentration at half of the fitted maximal effect; nearly all actives have a fitted effect of over 80% in size
HCV host tox = host cell cytotoxicity counter-screen for HCV inhibitors | shares compounds with HCV inh | HCV host cell line cytotoxicity counterscreen | Potency, µM (highest dose often 41.8 µM), inactives show top-dose activity change, negative = cytotoxicity, actives largely listed as inhibitors | 640 tested, 22% active | AID 720576;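 further: potency means the concentration at half of the fitted maximal effect; 44 h compound exposure; on the % scale 0 is the no-effect control and ±100 the full control effect; nearly all actives have a fitted effect of over 55% in size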
An asterisk follows results filed as active; ? = inconclusive; . = not tested or not shown; [ ] = remark or other dose. Compounds with a hit are over-represented: about 15% of the library has one in this group of screens. Unless noted, the call rests on the fitted dose curve; in most records, active means well fitted curve in the direction sought with a large enough effect; inconclusive means small, poorly fitted or top-dose-only effect, or another doubt; inactive means no such curve, though single readings can be large; an effect the other way counts as inactive or inconclusive.

SMILES	Sm TGR inh	Pf growth 48h	Pf growth 96h	SARS PLP yeast	HCMV antiviral	HCV inh	HCV confirm	HCV host tox
COc1cc(/C=C/C(=O)Nc2cccc(S(=O)(=O)N3CCOCC3)c2)ccc1OCC#N	-4%	?	?	4%	-24	?	2.8µM*	20%
Cn1c(CN2CCN(c3ccccc3NS(C)(=O)=O)CC2)nc2ccccc21	1%	-26%	?	1%	16	-29%	.	.
COc1ccc(C(=O)c2ccc(N(C)C)cc2)c2ccccc12	-8%	-20%	9%	-2%	-77*	?	-22%	-19%
C/C(CC(=O)Nc1ccccc1F)=N\NC(=O)Cc1ccc(Cl)cc1	-11%	25%	10%	-5%	-28	-6%	.	.
Cc1ccc(OCC(=O)NNC(=O)C2CCN(c3ncnc4sc(C)c(C)c34)CC2)cc1	-1%	?	?	-1%	-23	2%	.	.
COc1ccc(OC)c(NC(=O)/C=C/c2ccc(S(=O)(=O)N3CCOCC3)cc2)c1	-1%	12µM*	2.9µM*	0%	-13	?	11µM*	?
COc1ccc(C(=O)COC(=O)CCN2C(=O)C3CC=CCC3C2=O)c(OC)c1 (configuration not stated)	-13%	33%	64%	-3%	?	8%	.	.
CNC(=O)c1nc(C)n(-c2ccc(Cl)cc2Cl)n1	0%	-13%	?	0%	-14	13%	.	.
COc1ccc(-c2ccccc2)cc1NC(=O)c1cccs1	1%	5%	-12%	-2%	-2	7.9µM*	20µM*	17%
Cc1cc(=O)n(C)c(=O)n1CCCCCCOc1cccc([N+](=O)[O-])c1	5%	-6%	4.1µM*	-7%	-26	7.1µM*	10µM*	-19%
Cc1cccc(C(=O)Nc2nnc(S(=O)(=O)N(C)c3ccccc3C)s2)c1	-20%	.	.	.	-6	.	.	.
C[C@H](CO)N1C[C@H](C)[C@@H](CN(C)C(=O)Nc2cccc(F)c2)Oc2ncc(Br)cc2C1=O	.	.	.	.	-2	.	.	.
CCCCCCCCn1ccc(=N)cc1	10%	0.37µM*	?	-3%	?	0.89µM*	1.8µM*	2.2µM*
O=C(Cn1c(=O)n(Cc2nc(-c3ccccc3)no2)c(=O)c2cc3c(cc21)OCO3)Nc1ccc(Cl)cc1	7%	.	.	.	9	.	.	.
COc1ccc(/C=N\NC(=O)c2ccccc2[N+](=O)[O-])cc1COc1c(F)c(F)c(F)c(F)c1F	5%	36%	-10%	-8%	-10	2.5µM*	13µM*	-20%
Cc1cc(Nc2cccc(F)c2)nc(-c2ccccc2O)n1	-25%	?	2%	-2%	-27	4.5µM*	7.9µM*	-2%
COC(=O)c1c(NC(=O)Cc2cccs2)sc2c1CCCC2	-1%	-6%	?	-18%	?	5µM*	13µM*	?
CC(C)Sc1nc2c(c(=O)[nH]c(=O)n2C)n1CCc1ccccc1	-23%[11.4 µM]	.	?	2%	-26	8%	.	.
CCOc1ccc(NC(=O)c2cc(S(=O)(=O)N3CCc4ccccc43)ccc2F)cc1	0%	.	.	.	?	.	.	.
Cc1cc(C)c2nc(NC(=O)c3ccc(OCC4CCCO4)cc3)sc2c1 (configuration not stated)	2%	107%	?	-3%	?	?	.	.
COC(=O)c1c(C(=O)OC)c2cccc3cc(-c4ccccc4)c4ccc1c4n32	-29%	.	?	-10%	-4	1.8µM*	5.6µM*	?
COC(=O)C1=C(C(=O)OC)SC2(S1)C(C(=O)OC)=C(C(=O)OC)Sc1c2ssc1=O	.	.	.	.	-77*	?	10µM*	7.9µM*
COc1ccccc1N1CC(C(=O)Nc2ccc(N3CCOCC3)cc2)CC1=O (configuration not stated)	-1%	-17%	-8%	0%	0	0%	.	.
O=c1oc(C2(O)CCCCC2)cc2ccc(-c3ccc4[nH]ccc4c3)cc12	.	.	.	-8%	-93*	1.1µM*	?	-14%
CC1(C)Oc2ccc3ccc(=O)oc3c2-c2cn[nH]c21	3%	?	9.3µM*	-3%	-81*	7.1µM*	?	?
SMILES	Sm TGR inh	Pf growth 48h	Pf growth 96h	SARS PLP yeast	HCMV antiviral	HCV inh	HCV confirm	HCV host tox
CCCNC(=O)c1[nH]c(C)c(C(C)=O)c1C	0%	?	38%	17%	68	12%	.	.
O=[N+]([O-])c1ccc(S(=O)(=O)CC(CN2CCCCC2)N2CCCCC2)cc1 (configuration not stated)	7.9µM*	19%[5.75 µM]	14%[5.75 µM]	0%	-25	4.5µM*	11µM*	20µM*
CC(C)Sc1nc2c(c(=O)[nH]c(=O)n2C)n1Cc1ccccc1	-14%	-5%	0%	20%	19	?	-26%	14%
C[C@]12CC[C@@H]3c4ccc(O)c(O)c4CC[C@H]3[C@@H]1CC[C@@H]2O	?	.	.	0%	-91*	2.8µM*	20µM*	1%
CCN(CC)S(=O)(=O)c1ccc2c(c1)C(=NO)c1cc(S(=O)(=O)N(CC)CC)ccc1-2	7%	9.3µM*	8.3µM*	3%	4	4.5µM*	7µM*	?
COc1ccc2c(c1)CCc1c-2nc2ccccc2c1N1CCOCC1	40µM*	?	?	-1%	22	4.5µM*	-21%	-51%
CSCCC(NS(=O)(=O)c1ccc2c(c1)oc(=O)n2C)C(=O)NCc1ccc(F)cc1 (configuration not stated)	-3%	.	.	.	8	.	.	.
O=C(/C=C/c1ccccc1[N+](=O)[O-])NCCc1ccc(F)cc1	3%	-6%[5.75 µM]	37%	0%	?	-11%	.	.
CNc1ccc2nc3ccccc3[n+](C)c2c1	6.3µM*	0.17µM*	0.17µM*	-5%	-101*	3.2µM*	13µM*	14µM*
CCCC1C2C(=O)N(c3ccccc3)C(=O)C2ON1c1ccccc1 (configuration not stated)	3%	.	62%	-7%	46	2%	.	.
Cc1ccc(NC(=O)CCc2nnc3n(CC(C)C)c(=O)c4ccccc4n23)cc1C	5%	.	.	.	-2	.	.	.
Cc1nc2ccccc2n1Cc1ccc(Br)cc1	.	.	.	.	?	2.5µM*	2µM*	2µM*
CN1CCN(S(=O)(=O)c2ccc(NC(=S)NC(=O)c3ccccc3)cc2)CC1	?	-28%	.	-6%	21	1%	.	.
O=C1ON(Cc2ccccc2)C(c2ccccc2)N1c1ccccc1 (configuration not stated)	.	.	.	.	18	2%	.	.
O=C(Nc1ccc([N+](=O)[O-])cc1)N1CCN(C(=O)C2CCCO2)CC1 (configuration not stated)	2%	?	17%	2%	14	33%	.	.
